# TexasRed fluor – alters Texas Red total fluorescence, flagging assay interference | Potency, µM (doses to about 106 µM) | hit rate 0.29% among 280,000 | TRb/SRC2 Texas Red total fluorescence interference; active = well fitted curve in either direction with a large enough effect; inconclusive = small, poorly fitted or top-dose-only effect
#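 Human TRb ligand-binding domain at 0.6 uM with 20 nM Texas Red SRC2 peptide in Tris buffer containing 1 uM T3 and 5% DMSO, incubated with compound 5 h at ambient temperature. Total fluorescence (555/632 nm) calculated as parallel + 2 × perpendicular.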
# TRb SRC2 PPI – disrupts binding of human TR beta to SRC2; AID 1469; Potency, µM (series often up to 106 µM), hits mostly inhibitors; P10828; TRbeta-SRC2 peptide binding, fluorescence polarization; receptor liganded with 1 µM T3; hit rate 0.065% among 280,000; note: nearly all actives have a fitted effect of over 50% in size
#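 Each compound concentration gave % activity, normalized to unbound and bound Texas Red SRC2 controls, from polarization read after 5 hr ambient incubation with T3-loaded human TRb LBD.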
# Tau ThT inhib – inhibitors of human tau fibril formation, thioflavin T binding | hit rate 2.1% among 270,000 | recombinant tau K18 P301L, heparin-induced fibrillization, ThT fluorescence | AID 1460 | Potency, µM (highest dose often 57.4 µM), actives largely listed as inhibitors | P10636; note: nearly all actives have a fitted effect of over 55% in size
# Target sequence (P10636 561-689 P618L limits assumed): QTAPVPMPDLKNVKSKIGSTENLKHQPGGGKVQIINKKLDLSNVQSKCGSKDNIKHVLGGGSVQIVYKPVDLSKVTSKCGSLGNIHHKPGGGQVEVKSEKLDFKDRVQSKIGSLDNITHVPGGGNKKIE
#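 K18 P301L tau (15 uM + 0.24 uM Alexa 594-tagged), heparin 20 uM, NaOAc pH 7, 6 h 37 C; ThT 30 uM, 1 h RT, ex 450/em 510 nm.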
# Tau fluor counter – counter-screen for tau fibril formation inhibitors. AID 1463. Potency, µM (doses to about 57.7 µM). tau K18 P301L (four-repeat tau fragment) Alexa594 fluorescence, heparin fibrillization. hit rate 0.93% among 280,000; note: nearly all actives have a fitted effect of over 55% in size
#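 Human K18 P301L tau (15 uM unlabeled plus 0.24 uM Alexa 594-labeled, final) in 100 mM sodium acetate pH 7 was mixed with compound and 20 uM heparin and incubated 6 hr at 37 C.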
# KDM4E inh – JMJD2E (human) inhibition; hit rate 1.6% among 230,000; Potency, µM (top dose mostly 57.1 µM), most hits filed as inhibitors; JMJD2E catalytic domain, FDH-coupled NADH fluorescence (FDH is formaldehyde dehydrogenase); B2RXH2; active = well fitted inhibition curve with a large enough effect, not every such curve was filed as active; inconclusive = small, poorly fitted or top-dose-only effect, or another doubt; inactive = no such curve, though single readings can be large or run the other way; note: nearly all actives have a fitted effect of over 50% in size
# Target sequence (B2RXH2 1-337 limits assumed): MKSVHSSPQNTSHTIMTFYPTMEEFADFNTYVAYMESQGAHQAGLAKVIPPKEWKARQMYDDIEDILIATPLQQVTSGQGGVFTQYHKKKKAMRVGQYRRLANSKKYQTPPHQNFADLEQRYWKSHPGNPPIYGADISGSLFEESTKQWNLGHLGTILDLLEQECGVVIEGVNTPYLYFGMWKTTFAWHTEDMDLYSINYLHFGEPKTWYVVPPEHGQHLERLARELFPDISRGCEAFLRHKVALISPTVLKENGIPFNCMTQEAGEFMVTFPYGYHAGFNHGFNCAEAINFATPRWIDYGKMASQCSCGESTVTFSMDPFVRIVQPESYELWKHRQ
# Tau FP inhib – inhibitors of human tau fibril formation; AID 1468; Potency, µM (highest dose often 57.7 µM), usual class: inhibitors; K18 P301L tau heparin fibrillization, Alexa594 FP, 6 h; P10636; hit rate 0.39% among 280,000; note: nearly all actives have a fitted effect of over 55% in size
#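 Read-out: fluorescence polarization of Alexa 594-labeled tau (0.24 uM), 555 nm excitation, 632 nm emission. Mixtures held 15 uM unlabeled K18 P301L, compound and 20 uM heparin, pH 7 acetate buffer, incubated 6 hr at 37 C.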
# Numbers stand for hits; 0 = inactive; ? = inconclusive; - = no result shown; [ ] = remark or other dose. Rows were chosen to be rich in hits. Some 3.5% of all compounds tested hit in one or more screens of this group. Unless noted, calls come from the whole dose curve; as a rule, active = well fitted curve in the direction sought with a large enough effect; inconclusive = small, poorly fitted or top-dose-only effect, or another doubt; inactive = no such curve, though single readings can be large; an effect the other way counts as inactive or inconclusive.
SMILES,TexasRed fluor,TRb SRC2 PPI,Tau ThT inhib,Tau fluor counter,KDM4E inh,Tau FP inhib
COC(=O)[C@@H]1C[C@@]2(O)[C@@H](O)[C@@H](O)[C@@H](O)C[C@H]2N1Cc1cc(F)ccc1F,0,0,0,0,0,0
COC(=O)c1ccc(NC(=O)CSc2ncc3c(n2)-c2cc(Cl)ccc2N(Cc2ccccc2)S3(=O)=O)cc1,0,0,0,?,-,15.8µM
CCc1ccc(OCC(=O)NC(C)(C)C)cc1,0,0,0,0,0,0
CC(C)CCNC(=O)COc1ccc(C(=O)c2ccccc2)cc1,0,0,0,0,0,0
COc1cccc2sc(NN)nc12,0,0,?,28µM[quencher],?,?
COc1ccc(NC(=O)c2cc3c(-c4ccc(OC)c(OC)c4)nn(C)c3s2)cc1OC,0,0,?,3.5µM[quencher],?,0
Cc1cc(C)n(-c2nc(Nc3ccccc3)nc(-n3nc(C)cc3C)n2)n1,0,0,0,0,0,0
CCSC1=N/C(=C\c2ccc(C(=O)O)cc2)C(=O)S1,0,0,0,0,0,0
COc1cc(NC(=O)c2ccco2)c(OC)cc1NC(=O)Nc1cccc(Cl)c1,0,0,?,12.6µM[quencher],0,0
O=C(NCc1cccs1)c1noc2c1CCCC2,0,0,0,0,0,0
COCC(C)NC(=O)c1cc2cccc([N+](=O)[O-])c2[nH]1 (configuration not stated),0,0,-,0,0,0
Cc1ccc(Oc2coc3cc(OC(=O)c4cccs4)ccc3c2=O)cc1,0,0,0,0,?,0
CC1=NN(c2nc(-c3ccc(C)cc3)cs2)C(=O)C1N=Nc1ccccc1O (configuration not stated),0,0,2µM,?,0,0
OCC(O)C(O)C(O)C(O)C1NCCS1 (configuration not stated),0,0,20µM,0,0,?
CC(=O)N1CCN(c2ccc(NCc3cccs3)cc2)CC1,0,0,28µM,0,?,?
COC(=O)CN1C(=O)N/C(=C/c2ccc(C)o2)C1=O,0,0,?,0,?,?
COc1ccc(Nc2c3c(nc4ccc(NC(=O)/C=C/c5cccc(OC)c5OC)cc24)CCCC3)cc1OC,0,0,14.1µM,?,-,0
C=CCn1cc(/C=N/Nc2nc3ccccc3[nH]2)c2ccccc21,0,0,7.9µM,11µM[quencher],?,0
O=C(CCS(=O)(=O)c1ccc(Br)s1)Nc1c(F)cccc1F,398µM[quencher],?,0,0,-,0
COc1ccc(C2N(c3ccccc3)CCN2c2ccccc2)cc1O,0,0,?,14µM[quencher],0,0
Cn1cc([N+](=O)[O-])c(C(=O)Nc2cc(Oc3cccnc3)cc([N+](=O)[O-])c2)n1,0,0,0,0,0,0
O=C(O)/C=C\C(=O)Nc1ccc(N2CCN(c3ccc(F)cc3)CC2)cc1,0,0,5.6µM,?,0,0
CCCSc1nc(-c2ccc(OC)cc2)cc(-c2ccccc2OC)c1C#N,0,0,22µM,?,-,25µM
CCc1ccc(-c2cc(C(=O)N/N=C/c3c[nH]c4ccccc34)[nH]n2)cc1,0,0,?,10µM[quencher],?,0
COC(=O)N/N=C/c1cc(N=Nc2ccccc2)ccc1O,0,0,1.1µM,?,0,0
SMILES,TexasRed fluor,TRb SRC2 PPI,Tau ThT inhib,Tau fluor counter,KDM4E inh,Tau FP inhib
Cc1ccccc1NC(=S)N/N=C/c1ccc(O)cc1O,0,0,?,?,14.1µM,?
Cn1cc(/C=C2\SC(=O)N(c3ccccc3)C2=O)c2ccccc21,0,0,0,0,0,0
O=C(CCCCn1c(=O)[nH]c2ccsc2c1=O)N1CCN(c2cccc(Cl)c2)CC1,0,0,?,0,-,0
Oc1c(Cl)cc(Cl)cc1C=Nc1ccc(Br)cc1,0,0,?,0,?,0
COc1ccc(CC(=O)c2c(O)cc(O)cc2O)cc1OC,0,0,0,?,0,0
O=C(Nc1nnc(S(=O)(=O)N2CCOCC2)s1)c1cccc(F)c1,0,0,?,?,-,?
Cc1cc(C)cc(NC(=O)/C=C/c2ccc([N+](=O)[O-])s2)c1,0,0,?,0,0,0
CC(C)OCCCn1c(SCc2ccccc2Cl)nc2c(sc3ccccc32)c1=O,0,0,0,0,-,0
CC(CCO)Nc1nc2c(c(=O)n(C)c(=O)n2C)n1Cc1ccc(Br)cc1 (configuration not stated),0.0071µM[quencher],0,0,0,-,0
COc1ccc(-c2cc(C(=O)N3CCN(c4ccccc4)CC3)c3ccccc3n2)cc1OC,0,0,0,0,?,0
N#CC1=C2SCN(C3CCCCC3)CN2C(=O)CC1c1ccc(Br)cc1 (configuration not stated),0,0,?,0,-,?
Cc1ccccc1NC(=O)COc1ccc2oc(=O)cc(C)c2c1,0,0,0,0,0,0
O=c1c2ccccc2c(C=Nc2ccc(S(=O)(=O)N3CCCCC3)cc2)c(O)n1-c1ccc(Cl)cn1,35µM[quencher],0,0,0,0,0
COc1ccc(N/C=C\C(=O)c2ccc3c(c2)OCO3)cc1OC,0,0,2.8µM,?,0,0
CN(c1ccccc1)S(=O)(=O)c1nnc(NC(=O)c2ccco2)s1,0,0,0,0,-,0
CCN(C(=O)Cn1c(=O)n(CCCS(=O)(=O)C2CCCCC2)c(=O)c2ccccc21)c1cccc(C)c1,0,0,0,0,-,0
COc1ccc(/C=C/C(=O)Nc2ccc3nc4c(c(Nc5ccccc5OC)c3c2)CCCC4)cc1,0,0,10µM,?,-,?
CCCSc1nc2c(c(=O)n1-c1ccc(OCC)cc1)SCC2,0,0,0,0,0,0
CC(N=Cc1cccc(O)c1O)c1ccccc1 (configuration not stated),0,0,5µM,?,14µM,?
Cc1ccc(/C=C2/NC(=O)N(Cc3ccccc3)C2=O)o1,0,0,31.6µM,0,11.2µM,?
CCCCNC(=O)c1ccc2c(c1)NC(=O)C(CS(=O)(=O)Cc1ccc(C)cc1)N2 (configuration not stated),0,0,0,0,-,0
O=C(Cc1ncc(C(F)(F)F)cc1Cl)N1CCN(c2ccc(F)cc2)CC1,0,0,0,0,0,0
Cn1cccc1/C=C1/SC(=S)N(CC(=O)O)C1=O,0,0,16µM,0,22µM,0
COc1ccc(C(Nc2ccccn2)c2ccc3ccc(C)nc3c2O)cc1C (configuration not stated),0,0,16µM,0,-,0
CCOc1cc(C2CC(=O)N3CN(C4CCCCC4)CSC3=C2C#N)ccc1O (configuration not stated),0,0,14µM,0,?,?
CCOc1ccc(/C=C/C(=O)Nc2ccc3nc(N(CC)CC)cc(C)c3c2)cc1OC,0,0,7.08µM,?,-,?
Nc1[nH]n(-c2ccccc2)c(=O)c1N=Nc1ccc2c(c1)OCO2,0,0,2.2µM,10µM[quencher],0,?

# Source: PubChem
